Reference: PubChem BioAssay AID1159580 (chemical genetic matrix, 2015)
Among all 5,500 compounds or so, about 2,000 (36%) were called active. Inconclusive results (about 18%) are left out. No stated cut-off is given here; in the data, active means normalized growth mostly below about 0.91 (no sharp cut-off); inconclusive means no clear call, values can overlap the other calls; inactive means mostly above about 0.92. This is one part of the list.

Assay: chemical genetic growth profiling, strain panel (AID 1159580);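 further: tested at 20 µM; growth read once vehicle control cultures reached saturation at 30 °C; 1 = growth at the plate median or of vehicle wells; lower values mean less growth of the strain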
Details: growth OD

Measured: normalized growth

CN1CCC(=C2c3ccccc3Sc3ccccc32)CC1
active: S. cerevisiae deletion strains, locus YLR039C, strain RIC1, active compounds read low 1.34 [resistant] | S. cerevisiae deletion strains, locus YLR262C, strain YPT6, active compounds read low 1.44 [resistant]
inactive: S. cerevisiae deletion strains, locus YJR075W, strain HOC1, active compounds read low 0.935 | S. cerevisiae deletion strains, locus YKL009W, strain mrt4, active compounds read low 0.982 | S. cerevisiae deletion strains, locus YKL068W, active compounds read low 1 | S. cerevisiae deletion strains, locus YKL085W, strain MDH1 (second series), active compounds read low 0.999 | S. cerevisiae deletion strains, locus YKL085W, strain MDH1, active compounds read low 0.999 | S. cerevisiae deletion strains, locus YKL160W, strain elf1, active compounds read low 1 | S. cerevisiae deletion strains, locus YKL190W, strain CNB1, active compounds read low 1 | S. cerevisiae deletion strains, locus YKR001C, strain vps1, active compounds read low 0.996 | S. cerevisiae deletion strains, locus YKR026C, strain gcn3, active compounds read low 1.03 | S. cerevisiae deletion strains, locus YKR091W, strain srl3, active compounds read low 1.03 | S. cerevisiae deletion strains, locus YLL001W, strain dnm1, active compounds read low 1.03 | S. cerevisiae deletion strains, locus YLL026W, active compounds read low 1.02 | S. cerevisiae deletion strains, locus YLL041C, strain sdh2, active compounds read low 1.01 | S. cerevisiae deletion strains, locus YLR027C, strain aat2, active compounds read low 1.02 | S. cerevisiae deletion strains, locus YLR058C, strain SHM2, active compounds read low 1 | S. cerevisiae deletion strains, locus YLR102C, strain apc9, active compounds read low 1.01 | S. cerevisiae deletion strains, locus YLR113W, strain HOG1, active compounds read low 0.979 | S. cerevisiae deletion strains, locus YLR221C, strain rsa3, active compounds read low 1 | S. cerevisiae deletion strains, locus YLR258W, strain gsy2, active compounds read low 1.04 | S. cerevisiae deletion strains, locus YLR262C, strain YPT6 (second series), active compounds read low 1.13 | S. cerevisiae deletion strains, locus YLR268W, strain sec22, active compounds read low 1.06 | S. cerevisiae deletion strains, locus YLR320W, strain mms22, active compounds read low 1.01 | S. cerevisiae deletion strains, locus YLR330W, strain CHS5, active compounds read low 0.994 | S. cerevisiae deletion strains, locus YLR342W, strain FKS1 (second series), active compounds read low 0.859 | S. cerevisiae deletion strains, locus YLR342W, strain FKS1, active compounds read low 1.03 | S. cerevisiae deletion strains, locus YLR357W, strain rsc2, active compounds read low 1.04 | S. cerevisiae deletion strains, locus YLR370C, strain arc18, active compounds read low 1.02 | S. cerevisiae deletion strains, locus YLR371W, strain rom2, active compounds read low 1.02 | S. cerevisiae deletion strains, locus YLR384C, strain iki3, active compounds read low 1.02 | S. cerevisiae deletion strains, locus YLR418C, strain cdc73, active compounds read low 0.874 | S. cerevisiae deletion strains, locus YML016C, strain PPZ1, active compounds read low 0.998 | S. cerevisiae deletion strains, locus YML032C, strain rad52, active compounds read low 1.01 | S. cerevisiae deletion strains, locus YML120C, strain ndi1, active compounds read low 0.985 | S. cerevisiae deletion strains, locus YML124C, strain tub3, active compounds read low 1.02 | S. cerevisiae deletion strains, locus YMR058W, strain fet3, active compounds read low 1.01 | S. cerevisiae deletion strains, locus YMR078C, strain ctf18, active compounds read low 1 | S. cerevisiae deletion strains, locus YMR125W, strain sto1, active compounds read low 1.03 | S. cerevisiae deletion strains, locus YMR129W, active compounds read low 1.01 | S. cerevisiae deletion strains, locus YMR205C, strain PFK2, active compounds read low 1.06 | S. cerevisiae deletion strains, locus YMR223W, strain ubp8, active compounds read low 0.962 | S. cerevisiae deletion strains, locus YMR231W, strain pep5, active compounds read low 1.02 | S. cerevisiae deletion strains, locus YMR263W, strain SAP30, active compounds read low 0.969 | S. cerevisiae deletion strains, locus YMR307W, strain GAS1, active compounds read low 1.05 | S. cerevisiae deletion strains, locus YNL067W, strain RPL9B, active compounds read low 0.997 | S. cerevisiae deletion strains, locus YNL071W, strain lat1, active compounds read low 1.01 | S. cerevisiae deletion strains, locus YNL128W, strain TEP1, active compounds read low 1.01 | S. cerevisiae deletion strains, locus YNL153C, strain GIM3, active compounds read low 0.982 | S. cerevisiae deletion strains, locus YNL183C, strain NPR1, active compounds read low 0.892 | S. cerevisiae deletion strains, locus YNL209W, strain ssb2, active compounds read low 1 | S. cerevisiae deletion strains, locus YNL233W, strain BNI4, active compounds read low 1 | S. cerevisiae deletion strains, locus YNL248C, strain rpa49, active compounds read low 0.958 | S. cerevisiae deletion strains, locus YNL250W, strain rad50, active compounds read low 1.01 | S. cerevisiae deletion strains, locus YNL271C, strain bni1, active compounds read low 1.02 | S. cerevisiae deletion strains, locus YNL298W, strain CLA4, active compounds read low 1 | S. cerevisiae deletion strains, locus YNL307C, strain MCK1, active compounds read low 0.993 | S. cerevisiae deletion strains, locus YNL322C, strain KRE1 (second series), active compounds read low 1.03 | S. cerevisiae deletion strains, locus YNL322C, strain KRE1, active compounds read low 1.01 | S. cerevisiae deletion strains, locus YNR049C, strain mso1, active compounds read low 1.02 | S. cerevisiae deletion strains, locus YNR052C, strain pop2, active compounds read low 0.973 | S. cerevisiae deletion strains, locus YOL006C, strain TOP1, active compounds read low 0.879 | S. cerevisiae deletion strains, locus YOL012C, strain htz1 0.875 | S. cerevisiae deletion strains, locus YOL147C, strain pex11, active compounds read low 1.01 | S. cerevisiae deletion strains, locus YOR001W, strain rrp6, active compounds read low 0.97 | S. cerevisiae deletion strains, locus YOR061W, strain CKA2, active compounds read low 1.01 | S. cerevisiae deletion strains, locus YOR069W, strain VPS5, active compounds read low 0.996 | S. cerevisiae deletion strains, locus YOR070C, strain gyp1, active compounds read low 1.02 | S. cerevisiae deletion strains, locus YOR080W, strain dia2, active compounds read low 1.03 | S. cerevisiae deletion strains, locus YOR083W, strain WHI5, active compounds read low 0.96 | S. cerevisiae deletion strains, locus YOR106W, strain vam3, active compounds read low 0.966 | S. cerevisiae deletion strains, locus YOR136W, strain idh2, active compounds read low 1.04 | S. cerevisiae deletion strains, locus YOR144C, strain elg1, active compounds read low 1.01 | S. cerevisiae deletion strains, locus YOR184W, strain ser1, active compounds read low 1.03 | S. cerevisiae deletion strains, locus YOR231W, strain MKK1, active compounds read low 0.99 | S. cerevisiae deletion strains, locus YOR265W, strain rbl2, active compounds read low 1.02 | S. cerevisiae deletion strains, locus YOR270C, strain vph1, active compounds read low 0.933 | S. cerevisiae deletion strains, locus YOR290C, strain snf2, active compounds read low 0.973 | S. cerevisiae deletion strains, locus YOR316C, strain cot1, active compounds read low 1.01 | S. cerevisiae deletion strains, locus YPL051W, strain arl3, active compounds read low 0.974 | S. cerevisiae deletion strains, locus YPL055C, strain LGE1, active compounds read low 0.958 | S. cerevisiae deletion strains, locus YPL078C, strain atp4, active compounds read low 0.983 | S. cerevisiae deletion strains, locus YPL106C, strain sse1, active compounds read low 1.09 | S. cerevisiae deletion strains, locus YPL240C, strain hsp82, active compounds read low 1.02 | S. cerevisiae deletion strains, locus YPL241C, strain CIN2, active compounds read low 1 | S. cerevisiae deletion strains, locus YPL256C, strain CLN2, active compounds read low 0.995 | S. cerevisiae deletion strains, locus YPR119W, strain clb2, active compounds read low 1.01 | S. cerevisiae deletion strains, locus YPR141C, strain kar3, active compounds read low 1.01 | S. cerevisiae deletion strains, locus YPR163C, strain tif3, active compounds read low 0.993 | S. cerevisiae deletion strains, locus YPR167C, strain met16, active compounds read low 1.01 | S. cerevisiae deletion strains, strain wtn01, active compounds read low 1.02 | S. cerevisiae strains, strain wild type, active compounds read low 0.993
